A selection: hits, their analogues and other compounds. The true share with any hit is near 27%.
sEH inhibitor: soluble epoxide hydrolase (human) inhibition. inhibition, % at 2 µM. AID 707. recombinant human sEH enzymatic activity assay. hit rate 0.34% among 91,000. P34913; in the data active = inhibition above about 80%
CYP2C9 act: increases human cytochrome P450 2C9 activity; P11712; recombinant CYP2C9, luciferin-H conversion, luminescence; active compounds read high; factor 1 = untreated enzyme, 0 = blocked; activation factor at 5 µM; hit rate 1.4% among 96,000; AID 1024;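 active = activation factor of 2 or more for CYP2C9 at a 5 µM dose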;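 also: 0 = sulfaphenazole-blocked wells and 1 = vehicle-only wells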
Target sequence (P11712 whole entry, looked up): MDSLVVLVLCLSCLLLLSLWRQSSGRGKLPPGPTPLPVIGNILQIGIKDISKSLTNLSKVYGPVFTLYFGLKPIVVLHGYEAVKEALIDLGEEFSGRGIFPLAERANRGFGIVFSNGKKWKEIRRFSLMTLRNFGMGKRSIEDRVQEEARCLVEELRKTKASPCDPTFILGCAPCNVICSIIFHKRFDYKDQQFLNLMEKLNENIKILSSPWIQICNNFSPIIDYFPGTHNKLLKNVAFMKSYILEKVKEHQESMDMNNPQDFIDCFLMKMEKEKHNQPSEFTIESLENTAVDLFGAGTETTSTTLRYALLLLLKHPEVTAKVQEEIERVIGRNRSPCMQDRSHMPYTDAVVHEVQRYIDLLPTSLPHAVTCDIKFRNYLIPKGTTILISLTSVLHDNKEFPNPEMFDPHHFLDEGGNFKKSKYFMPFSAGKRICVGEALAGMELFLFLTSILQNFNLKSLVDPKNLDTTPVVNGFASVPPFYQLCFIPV
CYP2C19 inhib: human CYP2C19 inhibition; P33261; hit rate 21% among 96,000; inhibition, % at 5 µM; CYP2C19 Supersomes, luciferin-H EGE luminescence, 30 min;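 active = CYP2C19 inhibition above a set limit at 5 µM in the primary screen, cut at about 50% in these data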;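 also: plate controls were negative control wells for no effect and 2.5 mM tranylcypromine positive control for full effect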
sEH activator: soluble epoxide hydrolase (human) activation. P34913. purified human sEH enzymatic activity, activator screen. activation, % at 2 µM. hit rate 0.04% among 91,000. AID 717; in the data active = activation above about 37%
CYP2C19 activ: cytochrome P450 2C19 (human) activation. P33261. recombinant CYP2C19, luciferin-H EGE luminescence; active compounds read high; 0 = fully inhibited enzyme, 1 = untreated enzyme. activation factor at 5 µM. 96,000 tested, under 10 active. AID 1025;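 active = activation factor of at least 2 at 5 µM in the primary screen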;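 also: 0 = wells with 2.5 mM tranylcypromine and 1 = vehicle-only wells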
CYP2C9 inhib: human CYP2C9 inhibition | P11712 | CYP2C9 Supersomes, luciferin-H conversion, luminescence | inhibition, % at 5 µM | hit rate 20% among 96,000 | AID 777;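 active = blocking of liver enzyme CYP2C9 beyond about 50% at 5 µM, limit read from the data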
Active calls of the source: *; nt = no result given.

SMILES | sEH inhibitor | CYP2C9 act | CYP2C19 inhib | sEH activator | CYP2C19 activ | CYP2C9 inhib
CC(C)CC(C(=O)O)N(Cc1ccccc1)Cc1ccccc1 (stereo not drawn) | 9.4 | nt | nt | -7.2 | nt | nt
COc1ccc(-c2nc(C#N)c(NC(C)c3ccccc3)o2)cc1OC (stereo not drawn) | -4.1 | 0.5 | 40.0 | 4.6 | 0.6 | 53.0*
O=C(c1cccc(C(=O)N2CCN(c3ccccc3F)CC2)n1)N1CCN(c2ccccc2F)CC1 | -3.7 | 0.1 | 90.4* | 3.7 | 0.1 | 85.8*
COC(=O)c1nc2n(n1)C(c1ccc(OC)c(OC)c1OC)C1=C(CCCC1=O)N2 (stereo not drawn) | nt | 0.7 | -12.6 | nt | 1.1 | 28.0
O=C1CC(SCc2nc3ccccc3[nH]2)C(=O)N1c1ccc(F)c(Cl)c1 (stereo not drawn) | 4.2 | 0.7 | 52.4* | -6.7 | 0.5 | 31.6
Cc1ccc(N2CCN(C(=O)CCc3nc4ccccc4[nH]3)CC2)c(C)c1 | 4.8 | 0.3 | 84.0* | -6.3 | 0.2 | 72.0*
O=C(O)CCC(=O)Nc1ccccc1C(=O)NCc1ccco1 | -0.5 | nt | nt | 3.9 | nt | nt
COc1ccc(OCCCC(=O)Nc2nncs2)cc1 | -11.6 | nt | nt | 9.5 | nt | nt
O=C(CNC(=O)Cn1ccc2ccccc2c1=O)NCCCN1CCN(c2cccc(Cl)c2)CC1 | -10.8 | 0.9 | 10.4 | 11.4 | 0.9 | 10.3
CN(C)c1nc(OCC(=O)NC(C)(C)C)nc(N(C)C)n1 | 13.4 | 1 | 37.3 | -13.5 | 0.6 | -0.7
Cc1cc(NC(=O)CCC2CCCCC2)no1 | 11.7 | nt | nt | -12.8 | nt | nt
CCCCn1c(=O)nc2n(-c3ccccc3)c3ccccc3cc-2c1=O | -3.9 | 0.9 | 14.8 | 5.7 | 0.9 | 5.0
COc1ccc(OC)c(CN2C(=O)c3ccccc3C2C(=O)NCc2cccnc2)c1 (stereo not drawn) | nt | 0.5 | 56.8* | nt | 0.4 | 51.3*
COC(=O)c1nc(NC(=O)C(C)C)n[nH]1 | 9.7 | 1 | 9.9 | -7.8 | 0.9 | -2.5
O=C(NCc1ccc2c(c1)OCO2)c1ccc(CS(=O)(=O)c2cccc(C(F)(F)F)c2)o1 | 13.0 | 0.1 | 75.5* | -11.2 | 0.2 | 93.5*
Cc1cc(C)c2cc(CN(Cc3cccnc3)C(=O)c3ccc(F)cc3)c(Cl)nc2c1 | 7.1 | 0.5 | 51.8* | -5.3 | 0.5 | 45.7
COCCNS(=O)(=O)c1ccc(F)c(OC)c1 | -6.4 | 1.1 | 10.4 | 4.3 | 0.9 | -10.3
Cc1cc(N2CCCCC2)nc(SCC(=O)c2ccccc2)n1 | 0.3 | 0.7 | 25.0 | -1.1 | 0.8 | 26.4
CCOC(=O)c1sc(NC(=O)CSc2nnc(Cc3ccccc3)o2)c(C#N)c1C | 7.4 | 0.1 | 28.5 | -8.0 | 0.7 | 90.4*
COC(=O)c1noc(-c2ccc(C)cc2)n1 | 4.0 | 1.1 | -5.1 | -5.3 | 1.1 | -11.1
Cc1ccc(S(=O)(=O)c2c(N)n(NC(=O)c3ccco3)c3nc4ccccc4nc23)cc1 | 0.2 | 0.9 | 43.7 | 1.5 | 0.6 | 8.2
COc1ccc(C)cc1S(=O)(=O)Nc1cccc(SC)c1 | 6.6 | 0.8 | 20.7 | -8.4 | 0.8 | 22.1
O=S(Cc1ccc(Br)cc1)Cc1nnc(SCc2c(Cl)cccc2Cl)n1-c1ccccc1 (stereo not drawn) | -13.7 | 0.2 | 87.7* | 11.4 | 0.1 | 79.9*
O=C(CC(=O)NN=C1CCCC1)NCCc1ccccc1 | -8.5 | 0.9 | 18.3 | 8.4 | 0.8 | 10.1
Cc1ccc(NC(=O)COC(=O)c2ccc3c(c2)NC(=O)C2CCCN32)cc1C (stereo not drawn) | 17.9 | 1.1 | 18.2 | -19.0 | 0.8 | -7.0
SMILES | sEH inhibitor | CYP2C9 act | CYP2C19 inhib | sEH activator | CYP2C19 activ | CYP2C9 inhib
Cc1ccc(C2C(C#N)=C(N)Oc3cc4c(cc32)OCO4)cc1 (stereo not drawn) | -5.7 | 0.3 | 72.1* | 5.8 | 0.3 | 74.1*
CCCCN(CCCC)C(=O)c1ccccc1NC(=O)CN1C(=O)c2ccccc2C1=O | -4.4 | 0.1 | 92.0* | 0.0 | 0.1 | 92.8*
CCCCNC(=O)c1onc(CSc2ccccc2)c1C(=O)O | 11.8 | 0.4 | 18.8 | -6.6 | 0.8 | 56.9*
COC(=O)c1cc(OC)c(OC)cc1N=CC1=C(O)CC(C)(C)CC1=O | -13.4 | 0.7 | 26.6 | 14.0 | 0.7 | 29.8
O=C(Nc1sccc1C(=O)NCc1ccco1)c1cccnc1 | 2.1 | 0.1 | 24.0 | -4.2 | 0.8 | 90.0*
Cn1c2ccc(CC(=O)O)cc2c2cc(CC(=O)O)ccc21 | -11.3 | 1.1 | -10.1 | 13.2 | 1.1 | -5.8
CCCCC(=O)Nc1ccc(C(=O)N2CCCC(C(=O)OCC)C2)cc1 (stereo not drawn) | 16.8 | 1 | 91.8* | -14.8 | 0.1 | -1.3

Compound activity as filed in PubChem BioAssay.
